# Bioassay records (PubChem BioAssay)
# MARV entry inh: inhibitors of Marburg virus binding or cell entry. AID 540276. Potency, µM (series often up to 37.8 µM), without a hit: at the highest dose activity change, negative = inhibition, hits mostly inhibitors. 300,000 compounds, 1.8% hits. Marburg virus pseudotyped entry inhibition, cell reporter; calls by dose curve; tested in HEK293 cells; further: potency means the concentration at half of the fitted maximal effect; on the % scale 0 is the no-effect control and ±100 the full control effect
# SARS PLpro yeast: SARS-CoV PLP inhibition in yeast; S. cerevisiae expressing SARS-CoV PLpro, growth rescue; Potency, µM (series often up to 32.9 µM), for the others: at the highest dose activity, positive = growth rescue, actives largely listed as activators; 330,000 compounds, 0.19% hits; calls by dose curve; further: potency means the concentration at half of the fitted maximal effect; 0% is about no effect; nearly all actives have a fitted effect of over 55% in size
# Lassa entry inh: Lassa virus entry inhibition | Lassa virus pseudotype entry inhibition, cell reporter | Potency, µM (top dose mostly 37.9 µM), for the others: at the highest dose activity change, negative = inhibition, actives largely listed as inhibitors | 300,000 compounds, 1.2% hits; calls by dose curve; tested in HEK293 cells; further: potency means the concentration at half of the fitted maximal effect; on the % scale 0 is the no-effect control and ±100 the full control effect; nearly all actives have a fitted effect of over 50% in size
# HCV inhibitor: blocks hepatitis C virus. 340,000 compounds, 3.4% hits. Potency, µM (doses to about 41.8 µM), for inactives: at the highest dose activity change, negative = inhibition, most hits filed as inhibitors. Huh7.5.1 HCVcc-Cre infection, luciferase reporter, 44 h; active means well fitted inhibition curve with a large enough effect; inconclusive means small, poorly fitted or top-dose-only effect, or another doubt; inactive means no such curve, though single readings can be large or run the other way; further: potency means the concentration at half of the fitted maximal effect; on the % scale 0 is the no-effect control and ±100 the full control effect
#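 Infectious HCVcc-Cre (~0.5 moi) was added to cells just after compound, with cells seeded 4 h earlier at 1,000 per well. Luciferase activity after 44 h culture reported infection; substrate was incubated 15 min at room temperature before reading.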
# HCMV antiviral: inhibitors of human cytomegalovirus | activity change, negative = inhibition, % at 57.5 µM | 410,000 compounds, 4.5% hits | HFF cells, HCMV-luciferase reporter, 72 h; hits give low values | AID 1259415; in the data active means activity change below about -60%; inconclusive means no clear call, values can overlap the other calls; inactive means above about -39%; further: on the % scale 0 is the no-effect control and ±100 the full control effect
#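 HFF cells seeded 16 h at 37C, treated with compounds, infected with luciferase-reporter HCMV at MOI 1 PFU/cell; luciferase read at 72 h post infection, normalized to buffer-only and Salinomycin controls.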
# FMDV antiviral: blocks foot and mouth disease virus; FMDV antiviral cell-based qHTS; Potency, µM (doses to about 57.9 µM), for the others: top-dose activity change, negative = inhibition, hits mostly inhibitors; 410,000 compounds, 1.2% hits; AID 1159524; calls by dose curve; tested in HEK293T cells; further: read-out not given here; potency means the concentration at half of the fitted maximal effect; on the % scale 0 is the no-effect control and ±100 the full control effect; nearly all actives have a fitted effect of over 45% in size
# Active calls of the source: *; ? = inconclusive; nt = no result given; [ ] = another dose, or the depositor's remark. This is a sample that favours compounds with a hit; in the whole collection about 8% have one here.
SMILES,MARV entry inh,SARS PLpro yeast,Lassa entry inh,HCV inhibitor,HCMV antiviral,FMDV antiviral
COc1cccc2sc(N(CCCN(C)C)C(=O)c3ccc(S(=O)(=O)N4CCc5ccccc5C4)cc3)nc12,?,-6.9%,-3.8%[46.1 µM],?,?,-7.2%
Cc1cc(N2CCOCC2)nc2ccc(NC(=O)CCC(=O)N3CCN(c4ccc(F)cc4)CC3)cc12,2.2%[46.1 µM],-0.6%,-22.5%[46.1 µM],?,57.9,-0.9%
COc1ccc(Nc2nc(-c3cccc([N+](=O)[O-])c3)nc3ccccc23)c(OC)c1,?,9.0%,-27.4%,-11.3%,-6.4,-28.4%
COc1ccccc1Nc1nc(-c2cccs2)cs1,?,-9.1%,?,?,162.7,55.4%
CN1C(=O)C2CCCCN2c2ccc(C(=O)NCc3ccccc3Br)cc21 (stereo not drawn),nt,nt,?,nt,?,15.9%
CCNc1ncc2nc(-c3cn(C)c4ccccc34)c(=O)n(C[C@H]3CCCO3)c2n1,nt,nt,nt,nt,nt,-5.1%
Cc1nc2nncn2c(N2CCN(c3ccccc3)CC2)c1C,3.7%[46.1 µM],nt,-3.9%[46.1 µM],nt,-74.5*,-11.2%
COc1ccc(C)cc1NC(=O)CNc1ccccc1CN(C)C1CCCCC1,4.47µM*,-0.3%,-21.2%[46.1 µM],-3.2%,-18.1,?
CCc1cc2c(SCC(=O)N3CC(=O)Nc4ccccc43)ncnc2s1,14.8%,-9.1%,-5.0%,-24.6%,-60.1*,-24.4%
N#C/C(=C\c1ccc(N2CCOCC2)o1)c1ccccc1,?,-5.1%,?,11.2µM*,51.9,nt
CSc1nnc(CNC(=O)/C=C/c2ccccc2Cl)n1-c1ccc(F)cc1,nt,nt,nt,nt,nt,-2.0%
Cn1c(=O)c2c(ncn2CC(COCc2ccc(Cl)cc2)OCc2ccc(Cl)cc2)n(C)c1=O (stereo not drawn),7.94µM*,-18.4%,?,?,-12.1,?
CCC(C)Nc1nc(N)c([N+](=O)[O-])c(N2CCCCCC2)n1 (stereo not drawn),?,-0.5%,?,?,-36.4,?
O=C(O)C(Oc1ccc2c3c(c(=O)oc2c1)CCC3)c1ccccc1 (stereo not drawn),9.7%,-3.0%,-5.2%,4.2%,-101.0*,-2.6%
COc1ccc(CC(=O)N[C@@H](C)C(=O)N2CCC3(CC2)NCCc2[nH]cnc23)cc1,7.1%[46.1 µM],-8.0%,20.3%[46.1 µM],6.8%,-21.5,-11.0%
NC(=O)COC(=O)c1cccnc1Nc1ccccc1F,16.5%[46.1 µM],-1.6%,19.4%,4.5%,-70.7*,14.3%
O=[N+]([O-])c1cccc(/C=N/Nc2nc(N3CCCCC3)nc(N3CCCCC3)n2)c1,-3.0%[46.1 µM],-0.6%,10.8%[46.1 µM],5.62µM*,-10.5,-27.5%
COc1ccc(N(C)S(=O)(=O)c2cccc(C(=O)Nc3cc(OC)ccc3OC)c2)cc1,?,-1.8%,?,10µM*,-22.6,?
O=C(Nc1ccc(Cl)cn1)c1ccc2[nH]c(=O)c(=O)[nH]c2c1,nt,1.4%,nt,4.2%,2.7,17.2%
N#Cc1cccc(NC(=O)CNc2cccc(S(=O)(=O)N3CCCC3)c2)c1,?,-1.3%,?,2.51µM*,-26.3,1.8%
CC(=O)c1cccc(NC(=O)c2cc(-c3ccc4c(c3)OCCO4)on2)c1,20.2%[46.1 µM],nt,7.1%[46.1 µM],nt,102.8,-46.4%
C=CCc1cc(C)ccc1OCCn1ccnc1,6.9%[46.1 µM],2.5%,-0.6%,-21.2%,3.6,2.4%
COC(=O)/C=C/[C@@H](CC1CCCC1)NC(=O)C(F)(F)F,nt,nt,nt,nt,-11.7,nt
COc1ccc(N(C)S(=O)(=O)c2cccc(C(=O)Nc3nc(C)cs3)c2)cc1,nt,-1.2%,nt,?,-19.7,-10.2%
O/C=c1\ccc2cccc3nc(C(F)(F)F)nc1c23,?,-0.1%,-3.2%,?,-25.9,12.6µM*
Cc1ccccc1COC(=O)c1ccc(-c2nnn(Cc3ccccc3F)n2)cc1,2.5%[46.1 µM],nt,13.8%[46.1 µM],nt,-3.2,-9.3%
CCOC(=O)c1ccc(N2C(=O)c3n[nH]c(-c4ccco4)c3C2c2ccc(OCC)cc2)cc1 (stereo not drawn),11.2µM*,nt,?,nt,-87.6*,?
CCOc1ccccc1C(=O)N[C@H](C(=O)OCc1cc([N+](=O)[O-])cc2c1OCOC2)C(C)C,11.2µM*,17.8%,?,20µM*,-4.1,-29.6%
COCCCNc1nnc(Cc2ccc(Cl)cc2)c(=O)[nH]1,nt,1.3%,nt,-1.9%,-74.9*,-27.9%
